# Results from article PMC8384837, “Expanding the binding specificity for RNA recognition by a PUF domain”.
# Tests used:
# Assay in all cases: yeast three-hybrid, YBZ-1, SC-Leu-His + 0.5 mM 3-AT, 4 days
# Conditions in all cases: tags: N-Gal4 AD-HA kept; label: inside an RPR1-promoter hybrid RNA with tandem MS2 sites; ssRNA
# [1] = target: PUM1 PUF domain R3-GYV (Homo sapiens, UniProt Q14671 828-1176, C935G;R936Y;Q939V)
# Summary of the method: (§1)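 Sequencing with Illumina followed PCR amplification of the repeat regions from transformants grown four days on SC-Leu (input) or SC-Leu-His + 0.5 mM 3-AT (selection). The transformants were strain YBZ-1 with a LexA–MS2 coat fusion and a HIS3 reporter, carrying Pumilio-1 PUF domain libraries and matching RNA elements. The interaction score is the log change in variant frequency from input to selection, computed in log2 with a pseudocount of 1 for absent variants.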
# [2] = target: T1, PUM1 PUF domain R6-MFS (Homo sapiens, UniProt Q14671 828-1176, N1043M;Y1044F;Q1047S)
# T1 sequence: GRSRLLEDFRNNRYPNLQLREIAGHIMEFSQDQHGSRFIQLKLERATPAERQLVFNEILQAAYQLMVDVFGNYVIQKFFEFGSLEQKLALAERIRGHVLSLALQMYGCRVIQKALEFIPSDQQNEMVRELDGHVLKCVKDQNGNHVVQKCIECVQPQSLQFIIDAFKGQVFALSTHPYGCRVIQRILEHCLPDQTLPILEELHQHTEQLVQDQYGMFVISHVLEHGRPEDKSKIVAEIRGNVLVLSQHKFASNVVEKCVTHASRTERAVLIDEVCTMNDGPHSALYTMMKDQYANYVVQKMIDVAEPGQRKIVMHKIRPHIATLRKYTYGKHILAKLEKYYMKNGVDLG
# Summary of the method: as §1
# [3] = target: PUM1 PUF domain R8-HYR (Homo sapiens, UniProt Q14671 828-1176, N1122H;Q1126R)
# Summary of the method: as §1
# [4] = target: PUM1 PUF domain R8-KWV (Homo sapiens, UniProt Q14671 828-1176, N1122K;Y1123W;Q1126V)
# Summary of the method: as §1
# [5] = target: PUM1 PUF domain R4-APN (Homo sapiens, UniProt Q14671 828-1176, N971A;H972P;Q975N)
# Summary of the method: as §1
# [6] = target: PUM1 PUF domain R1-KMR (Homo sapiens, UniProt Q14671 828-1176, S863K;R864M;Q867R)
# Summary of the method: as §1
# [7] = target: PUM1 PUF domain R5-RPC (Homo sapiens, UniProt Q14671 828-1176, C1007R;R1008P;Q1011C)
# Summary of the method: as §1
# [8] = target: PUM1 PUF domain R4-WFS (Homo sapiens, UniProt Q14671 828-1176, N971W;H972F;Q975S)
# Summary of the method: as §1
# [9] = target: PUM1 PUF domain R4-GNH (Homo sapiens, UniProt Q14671 828-1176, N971G;H972N;Q975H)
# Summary of the method: as §1
# [10] = target: PUM1 PUF domain R7-RCK (Homo sapiens, UniProt Q14671 828-1176, S1079R;N1080C;E1083K)
# Summary of the method: as §1
sequence,measurement,setting,value
GGCUAGAACUAGUGGAUCCCCCGGCGCCCGGCGGCUCGAGCCCGGGUAAGUGUAAAUAGUCUGCAUGCCGCCGGGCGCCAUGCCUGCAGGUCGACUCUAGAAAACAUG,binding signal,[1],3.26 log2 enrichment (interaction score)
same,binding signal,[2],3 log2 enrichment (interaction score)
same,binding signal,[3],2.29 log2 enrichment (interaction score)
same,binding signal,[4],5.94 log2 enrichment (interaction score)
same,binding signal,[5],4.29 log2 enrichment (interaction score)
GGCUAGAACUAGUGGAUCCCCCGGCGCCCGGCGGCUCGAGCCCGGGUAAGUGUAAAUUGUCUGCAUGCCGCCGGGCGCCAUGCCUGCAGGUCGACUCUAGAAAACAUG,binding signal,[6],6.29 log2 enrichment (interaction score)
GGCUAGAACUAGUGGAUCCCCCGGCGCCCGGCGGCUCGAGCCCGGGUAAGUGUACAUAGUCUGCAUGCCGCCGGGCGCCAUGCCUGCAGGUCGACUCUAGAAAACAUG,binding signal,[5],1.7 log2 enrichment (interaction score)
GGCUAGAACUAGUGGAUCCCCCGGCGCCCGGCGGCUCGAGCCCGGGUAAGCGUAAAUAGUCUGCAUGCCGCCGGGCGCCAUGCCUGCAGGUCGACUCUAGAAAACAUG,binding signal,[4],5.88 log2 enrichment (interaction score)
GGCUAGAACUAGUGGAUCCCCCGGCGCCCGGCGGCUCGAGCCCGGGUAAGUGUCAAUAGUCUGCAUGCCGCCGGGCGCCAUGCCUGCAGGUCGACUCUAGAAAACAUG,binding signal,[7],1.49 log2 enrichment (interaction score)
GGCUAGAACUAGUGGAUCCCCCGGCGCCCGGCGGCUCGAGCCCGGGUAAGUGUAUAUAGUCUGCAUGCCGCCGGGCGCCAUGCCUGCAGGUCGACUCUAGAAAACAUG,binding signal,[8],3.06 log2 enrichment (interaction score)
same,binding signal,[9],3.07 log2 enrichment (interaction score)
GGCUAGAACUAGUGGAUCCCCCGGCGCCCGGCGGCUCGAGCCCGGGUAAGUCUAAAUAGUCUGCAUGCCGCCGGGCGCCAUGCCUGCAGGUCGACUCUAGAAAACAUG,binding signal,[10],4.15 log2 enrichment (interaction score)
GGCUAGAACUAGUGGAUCCCCCGGCGCCCGGCGGCUCGAGCCCGGGUAAGUGUUAAUAGUCUGCAUGCCGCCGGGCGCCAUGCCUGCAGGUCGACUCUAGAAAACAUG,binding signal,[7],2.17 log2 enrichment (interaction score)
GGCUAGAACUAGUGGAUCCCCCGGCGCCCGGCGGCUCGAGCCCGGGUAAGUAUAAAUAGUCUGCAUGCCGCCGGGCGCCAUGCCUGCAGGUCGACUCUAGAAAACAUG,binding signal,[10],2.31 log2 enrichment (interaction score)
